The text below walks through data of PubChem BioAssay AID463173 (ICCB-Longwood Screening Facility, Harvard Medical School, 2010).

The campaign covered roughly 52,000 compounds. About 4,300 (8.3%) were called active. This is one part of a sample in which actives are shown more often than they occur. Cut-off read from the data, not from the text of the source: active = survival mostly below about 52% (no sharp cut-off); inactive = mostly above about 56%.

In the assay the test system is DeltatarO mutant. The assay can be described thus: S. aureus survival, RN4220 and DeltatarO strains – OD600, teichoic acid synthesis inhibitors, primary screen (AID 463173). Particulars: S. aureus RN4220 wild type/DeltatarO growth, OD600, 18 h, hits give low values, screened at 18.75 µg/mL (by protocol).
Consider `COc1ccc(CNC(=O)c2ccc3c(c2)N(Cc2ccccc2C)C(=O)c2ccccc2S3=O)cc1` (configuration not stated), for which the survival is 99% (inactive).

On to `CC(=O)N1CCCC1c1nc2ccccc2n1Cc1cc(C)ccc1C` (configuration not stated), for which the survival was 106% (inactive). In the case of `COc1ccc(C2C=C(c3ccc(Cl)c(Cl)c3)Nc3ncnn32)cc1` (configuration not stated), the survival is 6% (active). As to `COc1ccc(CNC(=O)CCCn2ccc3cc(S(=O)(=O)N4CCCC4)ccc32)cc1`, the survival was 101% (inactive). As for `Cc1ccsc1CN(C(=O)COc1cccc(C)c1C)C1CCS(=O)(=O)C1` (configuration not stated), the survival is 82% (inactive). Take `CCCCNC(=O)CCn1c(=O)c2cccn2c2ccc(F)cc21`: the survival was 41% (active). As for `CCOCCn1ccc2c(OCC(=O)Nc3cc(C)cc(C)c3)cccc2c1=O`, the survival is 83% (inactive).

Consider `Cc1c(-c2nc(-c3ccccc3)no2)nnn1-c1cccc(C(F)(F)F)c1`, for which the survival was 80% (inactive). For `CN1C(=O)/C(=C/C=C2/Sc3ccccc3N2CCO)SC1=S`, the survival is 108% (inactive). The result for `Nc1nonc1-c1nc2ccccc2n1Cc1c(Cl)cccc1Cl` reads 50% (inactive); that for `Cc1ccc(OCc2nc3ccccc3n2CCOc2ccc(Cl)cc2)cc1`, 15% (active). Take `CCOC(=O)c1ccccc1NC(=O)CCc1c(C)nc2ncnn2c1C`: the survival was 87% (inactive). The result for `Cc1ccc(C)c(Nc2ncnc3onc(C)c23)c1` reads 81% (inactive). Regarding `O=c1oc2ccccc2c(N2CCN(c3ccc(F)cc3)CC2)c1CN1CCCC1`, the survival is 100% (inactive). For the compound `Cc1ccc(C)c(N2CCN(C(=O)c3cc4cc5ccc(C)cc5nc4o3)CC2)c1`, the survival was 90% (inactive). With `O=C(NCCc1ccccc1)C1COc2ccccc2C1` (configuration not stated), the survival is 37% (active).

As for `CCOc1ccc(CCNC(=O)c2ccc(C)c(-n3c(C)nc4cccnc43)c2)cc1OCC`, the survival was 101% (inactive).

Turning to `COc1ccc(CNC(=O)CCCn2nc(C)c3c(C)n(-c4ccc(C)cc4)nc3c2=O)cc1OC`, the survival is 74% (inactive). Turning to `CCN(CC)C(=O)c1sc(NC(C)=O)c(C(=O)OC)c1C`, the survival was 99% (inactive). For `Cc1ccc(C(Nc2ccccn2)c2ccc3cccnc3c2O)cc1` (configuration not stated), the survival was 1% (active). Next, `CC(=O)N1CCc2c(sc3c2c(=O)n(-c2ccccc2)c(=O)n3CC(=O)Nc2ccccc2C)C1`: 71% (inactive); `CCOC(=O)c1c(NC(=O)COc2ccc(F)cc2)sc2c1CCC(C)C2` (configuration not stated): 70% (inactive); `CCOC(=O)c1cc2c(=O)n3ccccc3nc2n(CC2CCCO2)c1=NC(=O)c1ccccc1OCC` (configuration not stated): 51% (inactive). For `Nc1nn(-c2ccccc2)nc1C(=O)OCc1ccccc1Br`, the survival is 11% (active). Next, `COCCCNC(=O)c1cc2c(=O)oc3ccc(C)cc3c2s1`: 68% (inactive). As for `CCCCN(Cc1ccccc1)S(=O)(=O)c1cc(Br)cc2c1N(C(=O)C1CC1)CC2`, the survival is 57% (inactive). Turning to `CCOc1ccc(CCNC(=O)c2cn(-c3ccc(OC)cc3)c(=O)c3ccccc23)cc1OCC`, the survival is 111% (inactive).

Take `Cc1ccc(-c2cnc(NC(=O)CCC(=O)N3CCCCC3)n2C)cc1`: the survival is 91% (inactive). Turning to `CCc1ccc(NC(=O)C(Cc2ccccc2)NS(=O)(=O)c2ccc3c(c2)c(=O)n(C)c(=O)n3C)cc1` (configuration not stated), the survival is 45% (active).

For the compound `CCCS(=O)(=O)N1CC(=O)N(c2ccccc2C)C(C)(C(=O)NC2CCCCC2)C1` (configuration not stated), the survival was 75% (inactive). With `Cc1cc(NC(=O)c2ccc3c(c2)N(Cc2cccc(Cl)c2)C(=O)c2ccccc2S3(=O)=O)ccc1Br`, the survival was 90% (inactive). `O=S(=O)(Nc1ccc(-c2ccc(N3CCCC3)nn2)cc1)c1ccccc1Cl`: the survival is 66% (inactive). With `Cc1ccc(S(=O)(=O)NCc2nc3cccnc3n2Cc2ccccc2Cl)c(C)c1`, the survival is 89% (inactive). Next, `CC(C)(C)OC(=O)N1CCC(c2c(C(=O)Nc3ccc4c(c3)OCCO4)cnn2-c2ccccc2)CC1`: 96% (inactive); `O=C(Nc1sc2c(c1C(=O)NCc1ccco1)CCCC2)c1cc(=O)c2ccccc2o1`: 43% (active); `CC(C)c1ccc(C(=O)CC2(O)C(=O)N(CCc3ccccc3)c3ccc(Cl)cc32)cc1` (configuration not stated): 33% (active).

On to `COc1ccc(OCC(=O)Nc2ccc(O)c(-c3nc4ccccc4s3)c2)cc1`, for which the survival was 43% (active). Regarding `COc1ccc2oc(=O)c(C(=O)Nc3cccc(C(=O)O)c3)cc2c1`, the survival is 50% (active). As for `CCCCCC(=O)Nc1ccc(NC(=O)c2cc3ccccc3o2)c(OC)c1`, the survival is 68% (inactive).

Regarding `COCCNC(=O)CCCn1c(SCc2ccccc2C)nc2c(sc3ccccc32)c1=O`, the survival was 97% (inactive).

Regarding `Cc1cccc(C)c1NC(=O)CSc1nc(-c2ccccc2)nc2c1Cc1c(CO)cnc(C)c1O2`, the survival is 87% (inactive).

As for `O=S(=O)(Nc1cccc(-c2ccc(N3CCCCCC3)nn2)c1)c1ccc(F)cc1`, the survival was 79% (inactive). With `CC(=O)c1c(C)n(-c2ccc(Cl)cc2)c2ccc(OC(=O)COc3ccccc3)cc12`, the survival was 63% (inactive). For `Fc1ccc(Nc2nc3nonc3nc2Nc2cccc(C(F)(F)F)c2)cc1`, the survival is -2% (active). As for `CCOC(=O)C1CCN(C(=O)Cn2ncc3c4ccccc4n(Cc4ccccc4F)c3c2=O)CC1`, the survival is 84% (inactive). The result for `Cc1cccc(C(=O)NCCc2nc3ccccc3n2Cc2ccc(Cl)cc2)c1` reads 79% (inactive); that for `COc1ccc(NC(=O)CSc2nc3ccccc3nc2N2CCC(C)CC2)cc1`, 45% (inactive). Next, `O=S(=O)(CCN1CCOCC1)c1ccc(Oc2ccc(S(=O)(=O)CCN3CCOCC3)cc2)cc1`: 70% (inactive); `CCOc1ccccc1CNC(=O)C1CCN(S(=O)(=O)c2ccc3c(ccn3C)c2)CC1`: 96% (inactive); `CCOc1cc(C(=O)OCc2cc(=O)n3nc(CC)sc3n2)cc(OCC)c1OCC`: 87% (inactive). Next, `O=C(CCSCc1ccc(Cl)cc1)NCCc1ccccc1`: -5% (active). Take `COc1cc(NC(=O)c2noc3c2CC(C)CC3)c(OC)cc1Cl` (configuration not stated): the survival was 69% (inactive). Regarding `CCOc1ccc(N2CC(NC(=O)c3ccc(S(=O)(=O)N4CCCC4)cc3)CC2=O)cc1` (configuration not stated), the survival was 87% (inactive). Next, `CCOC(=O)c1ccc(NC(=O)C(=O)NCc2ccco2)cc1`: 63% (inactive). On to `COc1ccc(NC(=O)CSc2oc(-c3cccs3)nc2S(=O)(=O)c2ccc(Br)cc2)c(OC)c1`, for which the survival is 57% (inactive). As for `CCCCOc1cccc(C(=O)Nc2cccc3ccc(C)nc23)c1`, the survival is 75% (inactive). In the case of `COc1ccc(CNC(=O)c2cc(-c3cccc(Cl)c3)on2)cc1`, the survival was 49% (inactive). As for `Cc1cccc(N2CCN(C(c3nnnn3C3CCCC3)C(C)C)CC2)c1C` (configuration not stated), the survival was 79% (inactive). As to `CCn1c(=O)cc(OCC(=O)NCc2ccccc2Cl)c2ccccc21`, the survival was 40% (active). Take `Cc1cccc(NC(=O)Cn2c(=O)sc3ccccc32)c1`: the survival was 109% (inactive).

As to `O=C(CSc1nccn1-c1ccc(F)cc1)Nc1ccc(OC(F)(F)F)cc1`, the survival was 78% (inactive). With `COC(=O)c1cccc(NC(=O)c2nsc3ccccc23)c1`, the survival was -1% (active). The result for `Cc1ccc(N2CCN(Cc3nnc(-c4ccccc4F)o3)CC2)c(C)c1` reads 22% (active); that for `CC1CCc2nc3ncn(Cc4ccccc4F)c(=O)c3cc2C1` (configuration not stated), 66% (inactive); that for `CCCCCSc1nnc(-c2ccc(Br)cc2)o1`, -1% (active).

As to `COc1cc(NC(=O)N2c3ccccc3Sc3ccccc32)cc(OC)c1`, the survival was 62% (inactive).

Turning to `CCOc1ccc(C(=O)NCCc2sc(-c3ccc(F)cc3)nc2C)cc1`, the survival was 90% (inactive). In the case of `COc1ccccc1OCC(=O)N(Cc1cccs1)C1CCS(=O)(=O)C1` (configuration not stated), the survival was 53% (inactive). On to `CCn1c(C(=O)NCc2ccc(F)cc2)cc2oc3ccccc3c21`, for which the survival was 89% (inactive).

Regarding `CCc1cccc(NC(=O)CSc2ncc3c(n2)-c2cc(Cl)ccc2N(C)S3(=O)=O)c1`, the survival is 57% (inactive).

As for `COc1ccccc1CNC(=O)C(=O)NCC(c1cccs1)S(=O)(=O)c1ccc(F)cc1` (configuration not stated), the survival was 80% (inactive). Consider `CCOC(=O)c1c(C)oc2nc(C)nc(N3CCN(c4ccccc4)CC3)c12`, for which the survival was 83% (inactive). Turning to `COc1cccc(Nc2nc3ccccc3c3nncn23)c1`, the survival is 89% (inactive). Next, `COc1ccc(NC(=O)Cn2c(=O)n(Cc3ccco3)c(=O)c3oc4ccccc4c32)cc1Cl`: 53% (inactive); `CCN1C(=O)C2(c3ccccc31)c1c(oc3ccc(F)cc3c1=O)C(=O)N2CCCOC` (configuration not stated): 64% (inactive); `CCOC(=O)c1ccc(NC(=O)CSc2nc3cc4ccccc4cc3[nH]2)cc1`: 65% (inactive). For `Cc1cc(S(=O)(=O)N2CCCC2)ccc1-n1cnnn1`, the survival is 113% (inactive). For `O=S(=O)(c1ccc2nc(Nc3ccc(Br)cc3F)ccc2c1)N1CCCC1`, the survival is 117% (inactive).

As to `COc1ccc(N2CCN(C(=O)c3ccc4c(c3)CCN4S(C)(=O)=O)CC2)cc1`, the survival is 57% (inactive). Regarding `COc1ccccc1NC(=O)c1ccc2[nH]c(C)cc(=O)c2c1`, the survival was 77% (inactive).

`CC(C)n1c(C(=O)OC(C(=O)NCc2ccco2)c2cccnc2)cc2sccc21` (configuration not stated): the survival was 88% (inactive). As for `CCCCN(CC)C(=O)CSc1c2c(nc3ccc(Cl)cc13)CCCC2`, the survival is -2% (active). Regarding `CC(=O)c1cccc(Nc2ncnc3c2cnn3C)c1`, the survival was 67% (inactive). Take `COc1cc(Br)c(/C=C(\C#N)c2nc3ccccc3[nH]2)cc1OC`: the survival was 110% (inactive). Next, `CN1CCN(Cc2nc(N)nc(Nc3ccccc3)n2)CC1`: 70% (inactive). `CCOc1ccc(C2C(C(=O)Nc3ccccc3)=C(C)Nc3nc(SCc4cc(C)ccc4C)nn32)cc1` (configuration not stated): the survival was 123% (inactive).

Turning to `O=C(C1CCCN(S(=O)(=O)c2cccs2)C1)N1CCN(c2ccccc2F)CC1` (configuration not stated), the survival was 85% (inactive).
